Measurements as given in PubChem BioAssay (Tox21).
Records with an inconclusive call do not appear. Activity calls are given as the source filed them. The call rests on the fitted dose curve.

test: p53 small molecule agonists, cell-based qHTS assay with rat liver microsomes: qHTS cell viability counter screen (AID 1963580); settings: p53RE-bla HCT-116 + rat microsomes, ATP viability, 16 h; series mostly up to 66 µM; activity change, negative = cytotoxicity: at the top concentration; further: nearly all actives have a fitted effect of over 45% in size
Source text: National Center for Advancing Translational Sciences [NCATS]
Division of Preclinical Innovation [DPI]
U.S. Environmental Protection Agency [EPA]
National Institutes of Environmental Health Sciences [NIEHS]
National Toxicology Program [NTP]
U.S. Food and Drug Administration [FDA]
p53, a tumor suppressor protein, is activated following cellular insult, including DNA damage and other cellular stresses. The activation of p53 regulates cell fate by inducing DNA repair, cell cycle arrest, apoptosis, or cellular senescence. The activation of p53, therefore, is a good indicator of DNA damage and other cellular stresses. The CellSensor p53RE-bla HCT-116 cell line contains a stably integrated beta-lactamase reporter gene under control of the p53 response elements. The activation of the reporter gene under culture conditions can be detected by fluorescence intensity. This cell line was used to screen the Tox21 10K compound library in the condition of presence of rat liver microsomes and to identify agonists that activate the p53 signaling pathway after in vitro metabolic activation (Ooka et al., Archive of Toxicology 96:1975-1987, 2022). The cytotoxicity of the Tox21 compound library against the p53 RE-bla HCT-116 cell line was tested in parallel by measuring the intra cellular ATP content in the same wells.
Tox21 Assay Protocol Summary:
The p53RE-bla cells were dispensed at 4,000cells/3ul/well in 1536-well black-clear bottom plates. After the assay plates were incubated at 37 C, 5% CO2 incubator for 5 hours, 23 nL of compounds dissolved in DMSO, positive controls or DMSO only was transferred to the assay plate. Following compound addition, 3 uL of rat liver microsomes (Molecular Toxicology, Boone, NC) at final concentration of 0.5 mg/mL and 1uL of B-Nicotinamide adenine dinucleotide 2'-phosphate (NADPH) at final concentration of 0.5 mg/mL were transferred to the assay plate. The plates were incubated at 37 C for 16 hours. 1 uL of LiveBLAzer detection mixture was added to each well and the plates were incubated at room temperature in the dark for 2 h. Fluorescence intensity at 460 and 530 nm emission and 405 nm excitation were measured by an Envision plate reader. For cell viability readout that measures cytotoxicity, 4 ul/well of CellTiter-Glo reagent was added into the assay plates using a Flying Reagent Dispenser. After 30 min incubation at room temperature, the luminescence intensity in the plates was measured using a ViewLux plate reader.
On the % scale 0 is the no-effect control and ±100 the full control effect.

SMILES	activity change, negative = cytotoxicity
Nc1ccc(C(=O)NCC(=O)O)cc1	-1.41% [at 30.3 µM] (inactive)
COc1ccc(C(=O)c2ccc(OC)cc2O)c(O)c1	5.54% (inactive)
CCCCS	-0.896% (inactive)
c1ccc(CC2=NCCN2)cc1	20.1% [at 30.3 µM] (inactive)
CCCCC(CC)COC(=O)c1ccccc1O (stereo not given)	2.18% [at 30.3 µM] (inactive)
Cc1ccc(N(CCO)CCO)cc1	-1.31% (inactive)
CCCC1CCC(=O)O1 (stereo not given)	-5.08% (inactive)
O=C(CCc1ccc(O)cc1)c1c(O)cc(O)cc1O	0.776% (inactive)
O=C(CCBr)N1CCN(C(=O)CCBr)CC1	-12.8% [at 30.3 µM] (inactive)
CC/C(=C\C(=N/O)C(N)=O)C(C)[N+](=O)[O-] (stereo not given)	-3.2% (inactive)
O=C(O)C(Cc1cc(I)c(O)c(I)c1)c1ccccc1 (stereo not given)	-0.0836% [at 30.3 µM] (inactive)
CN1CCN(C2=Nc3cc(F)ccc3Cc3ccccc32)CC1	0.335% [at 30.3 µM] (inactive)
Cc1c(N)cccc1Cl	-2.33% (inactive)
CC[C@H]1OC(=O)[C@H](C)[C@@H](O[C@H]2C[C@@](C)(OC)[C@@H](O)[C@H](C)O2)[C@H](C)[C@@H](O[C@@H]2O[C@H](C)C[C@H](N(C)C)[C@H]2O)[C@](C)(OC)C[C@@H](C)C(=O)[C@H](C)[C@@H](O)[C@]1(C)O	11.9% (inactive)
Cc1cc(O)ccc1N	3.69% (inactive)
CC(C)(O)c1ccc(CNC(=O)c2cccnc2Oc2ccc3nonc3c2)cc1	-8.86% (inactive)
O=C(O)CCC(=O)OC[C@@H](NC(=O)C(Cl)Cl)[C@H](O)c1ccc([N+](=O)[O-])cc1	-4.62% [at 30.3 µM] (inactive)
CC(C)(O)CCCC1=CCC(C=O)CC1 (stereo not given)	1.21% (inactive)
Cc1cccc2sc(N)nc12	-4.14% (inactive)
CC(=O)Oc1cc(C(C)C)c(OCCN(C)C)cc1C	9.56% [at 30.3 µM] (inactive)

SMILES	activity change, negative = cytotoxicity
CN(C)CCN1C(=O)c2ccccc2N(C)c2ccccc21	3.7% [at 30.3 µM] (inactive)
COc1ccccc1N1CCN(CCCCNC(=O)c2ccc(-c3ccc(C(C)=O)cc3)cc2)CC1	0.316% [at 30.3 µM] (inactive)
CCCS(=O)c1ccc2nc(NC(=O)OC)[nH]c2c1 (stereo not given)	-0.613% [at 30.3 µM] (inactive)
CC1COc2c(N3CCN(C)CC3)c(F)cc3c(=O)c(C(=O)O)cn1c23 (stereo not given)	2.56% [at 30.3 µM] (inactive)
CCCCCCC(O)CCOC(C)=O (stereo not given)	1.84% [at 172 µM] (inactive)
CCCCCCCCCCCCCCCCCCO	0.413% [at 30.3 µM] (inactive)
CN1C(=O)N(c2ccccc2Br)Cc2cnc(Nc3ccc4c(c3)OCC(CO)O4)nc21 (stereo not given)	14.2% (inactive)
CN(CCOc1ccc(NS(C)(=O)=O)cc1)CCc1ccc(NS(C)(=O)=O)cc1	-7.8% [at 30.3 µM] (inactive)
O=C1CC2(CCCC2)CC(=O)N1	3.41% [at 30.3 µM] (inactive)
COc1cccc(O)c1O	-4.37% (inactive)
Cc1ccccc1C#N	-1.12% (inactive)
CC(=O)CCCCn1c(=O)c2c(ncn2C)n(C)c1=O	0.865% [at 30.3 µM] (inactive)
O=C(c1ccccc1)c1ccc(Cl)cc1	-1.11% (inactive)
O=C(NCCc1c[nH]c2ccccc12)c1cccnc1	3.6% [at 30.3 µM] (inactive)
NC1CCN(c2nc3c(cc2F)c(=O)c(C(=O)O)cn3-c2ccc(F)cc2F)C1 (stereo not given)	7.19% [at 30.3 µM] (inactive)
CC(C)C(=O)OC/C=C/c1ccccc1	-6.99% (inactive)
CCCCOCCOC(=O)c1cccnc1	-8.03% [at 30.3 µM] (inactive)
CC1(C)CC(N)CC(C)(C)N1	11.1% (inactive)
C=C(C)C(=O)OCC[N+](C)(C)C	10.3% (inactive)
CC1=NS(=O)(=O)c2cc(Cl)ccc2N1	-5.27% [at 30.3 µM] (inactive)
